# Compound activity: PubChem, The Scripps Research Institute Molecular Screening Center
# The list is not random: actives were taken first. Their share in the collection is about 2.2%.
# M4 ag = CHRM4 agonism in calcium assay. P08173. CHO-K1 hM4/Gqi5, Fluo-8 calcium fluorescence; vehicle 0%, full acetylcholine response 100%. activation, % at 3 µM. hit rate 0.14% among 360,000. AID 624127;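 active = activation above the run mean over all test wells plus 3 SD, cut at about 32% in these data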;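 also: peak over basal fluorescence ratio per well then scaled between controls; 0% = DMSO wells and 100% = acetylcholine at EC100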
# Target sequence (P08173 whole entry, looked up): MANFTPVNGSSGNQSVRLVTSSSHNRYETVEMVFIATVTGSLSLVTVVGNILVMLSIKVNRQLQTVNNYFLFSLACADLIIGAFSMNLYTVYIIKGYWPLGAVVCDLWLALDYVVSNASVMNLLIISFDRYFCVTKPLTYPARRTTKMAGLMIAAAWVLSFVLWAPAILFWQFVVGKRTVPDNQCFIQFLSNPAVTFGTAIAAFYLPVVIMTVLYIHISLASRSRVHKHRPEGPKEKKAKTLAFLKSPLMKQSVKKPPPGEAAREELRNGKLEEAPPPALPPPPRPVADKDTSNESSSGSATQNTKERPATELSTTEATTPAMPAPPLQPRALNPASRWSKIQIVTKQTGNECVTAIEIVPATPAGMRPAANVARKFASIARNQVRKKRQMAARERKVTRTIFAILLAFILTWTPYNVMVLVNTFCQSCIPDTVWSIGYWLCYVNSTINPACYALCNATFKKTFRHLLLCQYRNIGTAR
# M4 antag = blocks acetylcholine activation of human M4 receptor; P08173; CHO-hM4 cells, ACh EC80, Fluo-8 calcium fluorescence; inhibition, % at 3 µM; hit rate 0.73% among 360,000; AID 624125;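 active = inhibition above its plate's cutoff, the mean inhibition of sample wells plus 3 SD, cut at about 27% in these data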;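 also: 0% = acetylcholine EC80 with DMSO and 100% = DMSO without agonist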
# M1 antag = human CHRM1 antagonism | CHO-K1 hM1, Fluo-8 calcium fluorescence, ACh EC80 antagonist | hit rate 1.3% among 360,000 | inhibition, % at 3 µM | P11229 | AID 588852;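 active = percent inhibition above its own plate's cutoff, namely the mean of that plate's compound wells plus 3 SD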;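 also: peak over basal fluorescence ratio during 140 s after agonist addition; 0% = ACh EC80 plus DMSO and 100% = DMSO alone without agonist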
# CHRM1 agonist = human M1 muscarinic receptor agonism | activation, % at 3 µM | CHO-K1 hM1, Fluo-8 calcium fluorescence, agonist mode; 0% DMSO, 100% acetylcholine EC100 | hit rate 0.33% among 360,000 | AID 588814 | P11229;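 active = activation above the run's mean compound activation plus 3 SD, cut at about 16% in these data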;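 also: peak over basal fluorescence ratio within a 140 s kinetic read after compound addition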
# CHRM4 PAM = positive allosteric modulators of human muscarinic M4 receptor | P08173 | activation, % at 3 µM | CHO-K1 hM4/Gqi5, Fluo-8 calcium fluorescence, ACh EC20; 0% = ACh EC20, 100% = maximal ACh | hit rate 0.4% among 360,000;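 active = activation above its plate's cutoff, the mean activation of sample wells plus 3 SD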
# CHRM1 PAM = human CHRM1 positive allosteric modulation. P11229. CHO-K1 hM1, Fluo-8 calcium fluorescence, ACh EC20; 0% = ACh EC20, 100% = maximal ACh. activation, % at 3 µM. hit rate 0.088% among 360,000; in the data active = activation above about 19%, passing the limit was not always enough
# Starred values were filed as active, the others as inactive; . = no result shown.
SMILES,M4 ag,M4 antag,M1 antag,CHRM1 agonist,CHRM4 PAM,CHRM1 PAM
CC(=O)c1c(C)[nH]c(C(=O)OCC(=O)Nc2cc(C(F)(F)F)ccc2N2CCOCC2)c1C,5,15,-2,-1,5,8
COc1ccc(NC(=O)C2Cc3c(-c4ccc5c(c4)OCO5)ccnc3O2)cc1OC (configuration not stated),15,4,33*,2,-8,-15
Cc1occc1-c1nnc(SCC(=O)c2ccc(F)cc2)n1Cc1ccco1,2,22,-10,-6,-4,10
CCCN(CCC)S(=O)(=O)c1ccc(C(=O)Nc2c(C)n(C)n(-c3ccccc3)c2=O)cc1,1,-10,39*,-6,4,0
C1=CN2CCC1C(c1ccccc1)C2 (configuration not stated),3,36*,73*,50*,-11,-14
CCOC(=O)C1CCCN(C/C=C/c2ccccc2[N+](=O)[O-])C1 (configuration not stated),0,22,28*,-7,-22,-16
CCOC(=O)C1CCCN(Cc2nc(C3CC3)no2)C1 (configuration not stated),0,-7,-11,-1,0,7
O=[N+]([O-])c1ccc(C[n+]2ccc(Cc3ccccc3)cc2)cc1,0,24,28*,-14,-15,-31
Cc1ccccc1NS(=O)(=O)c1cc(C(N)=O)ccc1C,1,3,0,-3,14,0
COC(=O)c1cc(Br)c(=O)n(-c2nccs2)c1,1,-15,-5,-4,28*,8
Oc1ccc(C[C@@H]2CNCCN2CCc2cc(C(F)(F)F)cc(C(F)(F)F)c2)cc1,6,15,-6,-1,25*,25*
CC(=O)CC1c2cc(F)ccc2C=C(c2ccsc2)N1c1ccc(-c2ccc(C(N)=O)cc2)cc1 (configuration not stated),0,6,.,.,-5,.
COc1cc(C)ccc1OCc1cc(C(=O)N(Cc2c(C)nn(C)c2C)C2CC2)no1,11,1,14,-3,-7,-11
O=C(c1ccco1)N1CCN(Cc2cc(=O)c(OCc3ccc([N+](=O)[O-])cc3)co2)CC1,0,31*,0,-7,-7,0
O=C(Cc1ccccc1)N1CCc2[nH]nc(-c3ccccc3)c2C1,10,15,0,-5,18*,5
CCNS(=O)(=O)c1ccc(CCC(=O)Nc2ccc(C(=O)OC)cc2)cc1,4,-7,-5,-5,29*,0
O=C(NCCc1ccccc1)C1CCN(S(=O)(=O)c2ccc(-n3cnnn3)cc2)CC1,2,14,-8,-3,0,4
CCOC(=O)Cn1c(=O)oc2cc(S(=O)(=O)N3CCCc4ccccc43)ccc21,6,-8,5,-8,-5,-5
Cc1ccc(S(=O)(=O)NCCCN2CCCC2)cc1,6,17,-2,-10,21*,5
CCCC(c1nnnn1Cc1ccco1)N1CCN(C(=O)c2ccco2)CC1 (configuration not stated),1,-12,2,-2,20*,-2
Cc1cc(C)c2cc(CN(CCO)C(=O)NC3CCCCC3)c(=O)[nH]c2c1,-1,0,2,-3,-2,-1
CCC(C)Nc1nc(-c2ccccn2)nc2ccccc12 (configuration not stated),9,-18,2,-1,22*,17
CCOC(=O)C1(Cc2ccccc2)CCN(Cc2cn(CC(=O)OC)c3ccccc23)CC1,4,-12,-5,-6,20*,4
CCc1c(O)nc(SCC(=O)Nc2ccc(Cl)cc2)n(-c2ccccc2)c1=O,0,-6,-17,-1,17*,15
NS(=O)(=O)c1cccc(NC(=O)c2cc(-c3cccs3)nc3ccccc23)c1,13,30*,16,-3,-22,-2
CN(C)C(CNC(=O)CCC(=O)c1ccc(Br)cc1)c1ccccc1 (configuration not stated),3,5,35*,-8,-6,-28
COc1ccc(S(=O)(=O)N2CCOC2CNC(=O)C(=O)NCCCN2CCOCC2)cc1 (configuration not stated),1,1,15,-5,0,-5
Cc1cccc(NC(=O)c2cc(-c3ccc(C)s3)nc3ccccc23)n1,9,16,23*,-2,-12,-12
